About 79,000 compounds went through this panel and 15% of them were active in at least one assay; those are over-represented in the sample as a whole. Activity calls are given as the source filed them. No stated cut-off is given here; in the data, active means growth inhibition above about 70%; inactive means the rest.
Assay: NCI Yeast Anticancer Drug Screen. Data for the mlh1 rad18 strain (AID 175)
Details: S. cerevisiae mlh1 rad18 strain growth inhibition; at 5.0 µM (retest, dose inferred, filed as 0.5); stronger effect = higher value
Method in brief: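 Inhibition values reflect reduced growth of mutant yeast versus vehicle-treated controls following compound exposure; the mutations affect DNA damage repair.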
For `O=C(CBr)N1c2ccccc2Sc2ccc3ccccc3c21`, the growth inhibition was 88% (active). For `CC(C)(C)CC(C)(C)N[P+](NC(C)(C)CC(C)(C)C)(NC(C)(C)CC(C)(C)C)NC(C)(C)CC(C)(C)C`, the growth inhibition was 94% (active). In the case of `COc1ccc(/C=C/c2ccnnc2)c(OC)c1OC`, the growth inhibition is reported as -6% (inactive). With `O=Cc1cc(-c2ccccc2)n(-c2ccccc2)c1-c1ccccc1` the growth inhibition was -1% (inactive). In the case of `CC(=O)Oc1ccc(/C=C/c2ccncc2)cc1`, the growth inhibition is reported as -157% (inactive). In the case of `OC(c1ccccc1)(c1ccccc1)c1ccc[cH-]1.OC(c1ccccc1)(c1ccccc1)c1ccc[cH-]1.[Fe+2]`, the growth inhibition is reported as 1% (inactive). For `O=C1C=CC(=O)N1c1ccc(Cl)cc1Br`, the growth inhibition was 28% (inactive). With `Cc1c(N)nc(C2CC(=O)N2CC(N)C(N)=O)nc1C(=O)NC(C(=O)NC(C)C(O)C(C)C(=O)NC(C(=O)NCCc1nc(-c2nc(C(=O)NCCNCC(C)O)cs2)cs1)C(C)O)C(OC1OC(CO)C(O)C(O)C1OC1OC(CO)C(O)C(OC(N)=O)C1O)c1cnc[nH]1` (stereo not drawn) the growth inhibition was 97% (active). For `CNC(=S)/N=c1/sc([N+](=O)[O-])c(C)n1C`, the growth inhibition was -20% (inactive). With `O=c1c2ccccc2ncn1Cc1ccccc1[N+](=O)[O-]` the growth inhibition was 0% (inactive). In the case of `Cc1nn(C(=O)c2ccncc2)c(C)c1N=Nc1ccccc1[N+](=O)[O-]`, the growth inhibition is reported as 4% (inactive). For `CCC[CH2][Ge]([CH2]CCC)([CH2]CCC)[O]C(=O)C(OC(C)=O)c1ccccc1` (stereo not drawn), the growth inhibition was 87% (active). For `Nc1ccc2c(c1)[nH]c(=O)c1cc(Cl)c(Cl)cc12`, the growth inhibition was 53% (inactive). In the case of `CCCCCCCCCCCCSC1=C(N)C(=O)c2ccccc2C1=O`, the growth inhibition is reported as 0% (inactive). In the case of `CCC(C)(C)c1ccc(OCCO)c([N+](=O)[O-])c1`, the growth inhibition is reported as 29% (inactive). With `C/C(=N/O)c1cccc(C(F)(F)F)c1` the growth inhibition was -128% (inactive). For `CCCCCCN(S(=O)(=O)c1ccc([N+](=O)[O-])cc1)S(=O)(=O)c1ccc([N+](=O)[O-])cc1`, the growth inhibition was 18% (inactive). With `N#CC1=C(N)OC(c2ccccc2)=C(C#N)C1c1ccccc1[N+](=O)[O-]` (stereo not drawn) the growth inhibition was 2% (inactive). With `COC1CCCCC1C(=O)C(C#N)C1CCCCC1C1CCCCC1` (stereo not drawn) the growth inhibition was 0% (inactive). With `COCCOC1=C(Cl)C(=O)c2c(O)ccc(O)c2C1=O` the growth inhibition was 99% (active). In the case of `NC(CSSCC(N)C(=O)Nc1ccc2ccccc2c1)C(=O)Nc1ccc2ccccc2c1` (stereo not drawn), the growth inhibition is reported as 68% (inactive). With `CSc1c(S(C)=O)c2ccccc2n1C` (stereo not drawn) the growth inhibition was 27% (inactive). In the case of `CCCCCCCCCCCCCCCCNCCCCCCCC(=O)O`, the growth inhibition is reported as 2% (inactive).

Reference: PubChem BioAssay (NCI)
